Measured values taken from PubChem BioAssay (NCI).
About 83,000 compounds went through this panel and 20% of them were active in at least one assay; those are over-represented in the sample as a whole.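 Step 1: grow cells in 96-well plates. Step 2: add test compound at a single concentration. Step 3: incubate 48 h. Step 4: record percent growth.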 Active and inactive are the calls of the source. How the source made its calls: active means growth percent below 10; inactive means the rest.

Legend:
Assay in all cases: NCI-60 one-dose screen, 48 h (100 = growth as untreated, 0 = no growth, -100 = all killed)
Conditions in all cases: 10 µM unless noted
DU-145 prostate = tested on: DU-145 prostate
K-562 leukemia = tested on: K-562 leukemia
MALME-3M melanoma = tested on: MALME-3M melanoma
MDA-MB-231 breast = tested on: MDA-MB-231 breast
RXF 393 renal = tested on: RXF 393 renal
SF-268 CNS = tested on: SF-268 CNS
SF-295 CNS = tested on: SF-295 CNS
SF-539 CNS = tested on: SF-539 CNS
UACC-257 melanoma = tested on: UACC-257 melanoma
M14 melanoma = tested on: M14 melanoma
HCT-15 colon = tested on: HCT-15 colon
HT29 colon = tested on: HT29 colon
SNB-75 CNS = tested on: SNB-75 CNS
SNB-19 CNS = tested on: SNB-19 CNS
U251 CNS = tested on: U251 CNS
PC-3 prostate = tested on: PC-3 prostate
SK-MEL-5 melanoma = tested on: SK-MEL-5 melanoma
UACC-62 melanoma = tested on: UACC-62 melanoma
LOX IMVI melanoma = tested on: LOX IMVI melanoma
SK-MEL-28 melanoma = tested on: SK-MEL-28 melanoma

Measured: growth

Nc1nc(Nc2ccccc2SSc2ccccc2Nc2nc(N)nc(-c3cccc(Br)c3)n2)nc(-c2cccc(Br)c2)n1
active: U251 CNS -43.9% | LOX IMVI melanoma -62.1%
inactive: DU-145 prostate 62.1% | K-562 leukemia 58.8% | MALME-3M melanoma 99.9% | MDA-MB-231 breast 57.3% | RXF 393 renal 58% | SF-268 CNS 36.9% | SF-295 CNS 29.8% | SF-539 CNS 95.2% | UACC-257 melanoma 112% | M14 melanoma 90.4% | HCT-15 colon 50.8% | HT29 colon 108% | SNB-75 CNS 53.9% | SNB-19 CNS 25.4% | PC-3 prostate 34.7% | SK-MEL-5 melanoma 91.2% | UACC-62 melanoma 88.3% | SK-MEL-28 melanoma 98.9%

Nc1cc(-c2c[nH]c3ccc(Br)cc23)nc2cc(-c3c[nH]c4ccc(Br)cc34)nn12
inactive: DU-145 prostate 24.2% | MALME-3M melanoma 45.6% | RXF 393 renal 28.4% | SF-268 CNS 27.8% | UACC-257 melanoma 65% | SNB-75 CNS 41.9% | SNB-19 CNS 41.2% | PC-3 prostate 14.5% | SK-MEL-5 melanoma 36.7% | UACC-62 melanoma 11.6% | SK-MEL-28 melanoma 49.9%
active: K-562 leukemia 1.82% | MDA-MB-231 breast 7.95% | SF-295 CNS 6.52% | SF-539 CNS -4.74% | M14 melanoma -52.1% | HCT-15 colon 2.64% | HT29 colon -33.8% | U251 CNS -47.8% | LOX IMVI melanoma -52.8%

COc1ccc(C(=O)CSc2nc3c(c(Nc4ccc(S(N)(=O)=O)cc4)n2)CCCC3)cc1
inactive: DU-145 prostate 93.6% | K-562 leukemia 72.7% | MALME-3M melanoma 103% | MDA-MB-231 breast 88.1% | RXF 393 renal 82.5% | SF-268 CNS 108% | SF-295 CNS 90.6% | SF-539 CNS 83.1% | UACC-257 melanoma 109% | M14 melanoma 104% | HCT-15 colon 88.4% | HT29 colon 96.4% | SNB-75 CNS 119% | SNB-19 CNS 94.1% | U251 CNS 89.9% | PC-3 prostate 83.7% | SK-MEL-5 melanoma 96.6% | UACC-62 melanoma 93.5% | LOX IMVI melanoma 83% | SK-MEL-28 melanoma 110%

CN(C)CCN(C)c1ccc2ncc(C#Cc3cncc(C(=O)Nc4ccc(CN5CCN(C)CC5)c(C(F)(F)F)c4)c3)n2n1
active: DU-145 prostate -59.2% | K-562 leukemia 3.58% | MDA-MB-231 breast -53.4% | RXF 393 renal -90.1% | SF-539 CNS -9.03% | M14 melanoma -80.8% | HCT-15 colon -25.2% | HT29 colon -66.1% | SNB-19 CNS -11.3% | LOX IMVI melanoma -89%
inactive: MALME-3M melanoma 61.9% | SF-268 CNS 64.6% | SF-295 CNS 83.8% | UACC-257 melanoma 107% | SNB-75 CNS 47.9% | U251 CNS 64.1% | PC-3 prostate 65.2% | SK-MEL-5 melanoma 96.4% | UACC-62 melanoma 93% | SK-MEL-28 melanoma 105%

Cc1cc(-c2ccc(Cl)cc2)n(Cc2nnc(SCC(=O)Nc3ccc(S(N)(=O)=O)cc3)n2C2CCCCC2)n1
inactive: DU-145 prostate 117% | K-562 leukemia 104% | MALME-3M melanoma 87% | MDA-MB-231 breast 106% | RXF 393 renal 110% | SF-268 CNS 113% | SF-295 CNS 98% | SF-539 CNS 103% | UACC-257 melanoma 101% | M14 melanoma 99.8% | HCT-15 colon 98.4% | HT29 colon 108% | SNB-75 CNS 118% | SNB-19 CNS 97.6% | U251 CNS 101% | PC-3 prostate 101% | SK-MEL-5 melanoma 100% | UACC-62 melanoma 99.2% | LOX IMVI melanoma 101% | SK-MEL-28 melanoma 106%

Cc1ccc(-c2cc3nc(C(Cl)Cl)nc(C)n3n2)cc1
inactive: DU-145 prostate 96.8% | K-562 leukemia 112% | MALME-3M melanoma 105% | MDA-MB-231 breast 87% | RXF 393 renal 118% | SF-268 CNS 106% | SF-295 CNS 108% | SF-539 CNS 97.8% | UACC-257 melanoma 112% | M14 melanoma 106% | HCT-15 colon 109% | HT29 colon 104% | SNB-75 CNS 129% | SNB-19 CNS 104% | U251 CNS 108% | PC-3 prostate 98.1% | SK-MEL-5 melanoma 98.2% | UACC-62 melanoma 99.6% | LOX IMVI melanoma 96.8% | SK-MEL-28 melanoma 105%

C#CC(=O)N(c1ccc(OC)cc1OC)C(C(=O)NCC(=O)OCC)c1cccs1 (stereo not given)
active: K-562 leukemia 3.23% | MALME-3M melanoma -61.8% | SF-268 CNS -23.1% | SF-295 CNS -67.9% | SF-539 CNS -86% | HT29 colon -7.89% | SNB-75 CNS -71% | U251 CNS 5.16% | PC-3 prostate -13.2% | LOX IMVI melanoma -78.8%
inactive: DU-145 prostate 33.2% | MDA-MB-231 breast 22.4% | RXF 393 renal 56.5% | UACC-257 melanoma 86.6% | M14 melanoma 80.9% | HCT-15 colon 56.6% | SNB-19 CNS 77.1% | SK-MEL-5 melanoma 99.3% | UACC-62 melanoma 82.6% | SK-MEL-28 melanoma 92.4%

C=C(C)[C@@H]1CC[C@]2(COCCCNCCC#N)CC[C@]3(C)[C@H](CC[C@@H]4[C@@]5(C)CC[C@H](OCCCNCCC#N)C(C)(C)[C@@H]5CC[C@]43C)[C@@H]12
inactive: DU-145 prostate 65% | MALME-3M melanoma 72.4% | MDA-MB-231 breast 54.8% | SF-268 CNS 55.6% | SF-295 CNS 55.9% | SF-539 CNS 67.5% | UACC-257 melanoma 61.5% | M14 melanoma 75.3% | HCT-15 colon 47% | HT29 colon 49.9% | SNB-75 CNS 54.4% | SNB-19 CNS 83.5% | U251 CNS 70.9% | PC-3 prostate 42.5% | SK-MEL-5 melanoma 15% | UACC-62 melanoma 69.1% | SK-MEL-28 melanoma 90.5%
active: K-562 leukemia 3.78% | RXF 393 renal -9.12% | LOX IMVI melanoma -1.84%

O=C(NNc1nc2cc(F)ccc2n2cccc12)c1ccncn1
inactive: DU-145 prostate 18.6% | K-562 leukemia 14.6% | MALME-3M melanoma 27.6% | MDA-MB-231 breast 41.1% | RXF 393 renal 30.3% | SF-268 CNS 19.6% | SF-295 CNS 12.1% | HCT-15 colon 25.8% | HT29 colon 28.3% | SNB-19 CNS 25.1% | U251 CNS 12.9% | PC-3 prostate 35.6% | SK-MEL-28 melanoma 23.5%
active: SF-539 CNS 4.41% | UACC-257 melanoma 5.01% | M14 melanoma 1.55% | SNB-75 CNS -2.99% | SK-MEL-5 melanoma -22.1% | UACC-62 melanoma 4.91% | LOX IMVI melanoma 7.82%

O=C1/C(=C/C=C/c2ccco2)SC(=S)N1C1CCCCC1
inactive: DU-145 prostate 95% | K-562 leukemia 83.5% | MALME-3M melanoma 83.6% | MDA-MB-231 breast 74% | RXF 393 renal 47.7% | SF-268 CNS 109% | SF-295 CNS 97.6% | SF-539 CNS 94.8% | UACC-257 melanoma 67.7% | M14 melanoma 93.8% | HCT-15 colon 79.2% | HT29 colon 85.3% | SNB-75 CNS 103% | SNB-19 CNS 93.9% | U251 CNS 84% | PC-3 prostate 92.9% | SK-MEL-5 melanoma 58.4% | UACC-62 melanoma 56.7% | LOX IMVI melanoma 103% | SK-MEL-28 melanoma 72.5%

CNC(=O)c1cc(Oc2ccc3nc(NC(=O)c4ccc(N5CCOCC5)c(C(F)(F)F)c4)sc3c2)ccn1
inactive: DU-145 prostate 98.2% | K-562 leukemia 71.9% | MALME-3M melanoma 94.2% | MDA-MB-231 breast 84.9% | SF-268 CNS 92.8% | SF-295 CNS 26.5% | SF-539 CNS 68.3% | UACC-257 melanoma 96.2% | M14 melanoma 85.9% | HCT-15 colon 51.5% | HT29 colon 48.5% | SNB-75 CNS 96.2% | SNB-19 CNS 86.6% | U251 CNS 65.6% | PC-3 prostate 59% | SK-MEL-5 melanoma 28.8% | UACC-62 melanoma 47.7% | LOX IMVI melanoma 76.3% | SK-MEL-28 melanoma 86.1%
active: RXF 393 renal -31.3%

O=C(Nc1nonc1-c1ccccc1)c1ccc(C(F)(F)F)cc1
inactive: DU-145 prostate 92.5% | K-562 leukemia 70% | MALME-3M melanoma 68.5% | MDA-MB-231 breast 85.1% | RXF 393 renal 90.3% | SF-268 CNS 81.6% | SF-295 CNS 59.7% | SF-539 CNS 95.9% | UACC-257 melanoma 77.8% | M14 melanoma 71.1% | HCT-15 colon 80.6% | HT29 colon 103% | SNB-75 CNS 104% | SNB-19 CNS 62% | U251 CNS 70.1% | PC-3 prostate 71.7% | SK-MEL-5 melanoma 65.6% | UACC-62 melanoma 56% | SK-MEL-28 melanoma 77.5%
active: LOX IMVI melanoma -46.7%

COc1cc2oc(-c3cccc(C(=O)N[C@@H](CC(C)C)C(=O)OC(C)(C)C)c3)cc(=O)c2c(OC)c1OC
inactive: DU-145 prostate 72.8% | K-562 leukemia 36.7% | MALME-3M melanoma 96.3% | MDA-MB-231 breast 72.1% | RXF 393 renal 86.2% | SF-268 CNS 83.8% | SF-295 CNS 52.3% | SF-539 CNS 88.6% | UACC-257 melanoma 112% | M14 melanoma 93.7% | HCT-15 colon 36.9% | HT29 colon 83.7% | SNB-75 CNS 80.9% | SNB-19 CNS 78.3% | U251 CNS 76.1% | PC-3 prostate 58.4% | SK-MEL-5 melanoma 74.1% | UACC-62 melanoma 51.6% | LOX IMVI melanoma 46.5% | SK-MEL-28 melanoma 95.9%

COc1cc(-c2nn(C(C)(C)C)cc2-c2ccnc(NCCCNS(=O)(=O)c3cccc(F)c3)n2)ccc1Cl
active: RXF 393 renal -0.456%
inactive: DU-145 prostate 69.3% | K-562 leukemia 33.4% | MALME-3M melanoma 88.4% | MDA-MB-231 breast 61% | SF-268 CNS 56.7% | SF-295 CNS 83.7% | SF-539 CNS 88.4% | UACC-257 melanoma 97.4% | M14 melanoma 80% | HCT-15 colon 63.7% | HT29 colon 65.1% | SNB-75 CNS 46.2% | SNB-19 CNS 93.4% | U251 CNS 88.3% | PC-3 prostate 51.3% | SK-MEL-5 melanoma 81.8% | UACC-62 melanoma 69.2% | LOX IMVI melanoma 67.2% | SK-MEL-28 melanoma 91.6%

COc1ccc(OC)c(-c2nc(SCC(=O)c3ccc(Br)cc3)nc(Nc3ccc(S(N)(=O)=O)cc3)c2C#N)c1
inactive: DU-145 prostate 55.2% | K-562 leukemia 22.5% | MALME-3M melanoma 50.2% | MDA-MB-231 breast 63% | RXF 393 renal 17.3% | SF-268 CNS 56.7% | SF-295 CNS 33.1% | SF-539 CNS 28.4% | UACC-257 melanoma 56.9% | M14 melanoma 42.5% | HCT-15 colon 22.1% | HT29 colon 27.2% | SNB-75 CNS 22.1% | SNB-19 CNS 49.9% | U251 CNS 37.6% | PC-3 prostate 35.3% | SK-MEL-5 melanoma 56.1% | UACC-62 melanoma 42.7% | LOX IMVI melanoma 32.6% | SK-MEL-28 melanoma 57.7%
